# Targets with a hit are over-represented here; the source holds about 7,900 in all. About 0.6% of all pairs of compound and target were hits. Unmarked numbers belong to inactive results.
# Experiments:
# Experiment in all cases: log2 fold change, soluble protein after heating vs DMSO (PISA); higher = thermal stabilisation; K562 cells, 10 uM, 30 min; active = over 0.2 and 3.5 SD of the protein, either way, in both replicates (recomputed)
# [1] = compound: COC1=CC=C(C=C1)CN2C=CC3=C2C=C(C=C3)C(=O)NO
# Outline: (§1)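 K562 cells at 2×10^6 cells/mL were exposed to 10 μM compound for 30 min, then aliquots were heated for 3 min across 48°C-58°C, pooled, and extracted in PBS containing 0.5% NP-40 at 4°C. The supernatant after 21,000xg for 90 min was taken as soluble protein and measured by TMTpro 16plex LC-MS/MS with channel sums equalised. Thermal stability is reported relative to control samples, with values from duplicates. Fold changes are given on a log2 scale.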
# [2] = compound: CON(C)C(=O)N1N=C(c2cc(F)ccc2F)S[C@@]1(CCCN)c1ccccc1 [filanesib]
# Outline: as §1
# [3] = compound: CO[C@H]1C[C@@H]2CC[C@@H](C)[C@@](O)(O2)C(=O)C(=O)N2CCCC[C@H]2C(=O)O[C@H]([C@H](C)C[C@@H]2CC[C@H](n3cnnn3)[C@H](OC)C2)CC(=O)[C@H](C)/C=C(\C)[C@@H](O)[C@@H](OC)C(=O)[C@H](C)C[C@H](C)/C=C/C=C/C=C/1C [zotarolimus]
# Outline: as §1
# [4] = compound: COc1cc(C(=O)O)ccc1NC(=O)[C@@H]1N[C@@H](CC(C)(C)C)[C@](C#N)(c2ccc(Cl)cc2F)[C@H]1c1cccc(Cl)c1F [idasanutlin]
# Outline: as §1
# [5] = compound: COc1cc(Nc2ncc3c(n2)-c2ccc(Cl)cc2C(c2c(F)cccc2OC)=NC3)ccc1C(=O)O [alisertib]
# Outline: as §1
# [6] = compound: COc1cc2nc(-c3cc(F)ccc3O)nc(N[C@@H]3CNC[C@H]3C(C)(C)O)c2cc1OC
# Outline: as §1
# [7] = compound: COc1cc2ncnc(Nc3ccc(F)c(Cl)c3)c2cc1OCCCN1CCOCC1 [gefitinib]
# Outline: as §1
# [8] = compound: COc1cccc2cc(-c3nc([C@H]4CC[C@H](C(=O)O)CC4)n4ncnc(N)c34)[nH]c12
# Outline: as §1
# [9] = compound: CS(=O)(=O)CCNCc1ccc(-c2ccc3ncnc(Nc4ccc(OCc5cccc(F)c5)c(Cl)c4)c3c2)o1 [lapatinib]
# Outline: as §1
# [10] = compound: CS(=O)(=O)N1CCN(Cc2cc3nc(-c4cccc5[nH]ncc45)nc(N4CCOCC4)c3s2)CC1 [pictilisib]
# Outline: as §1
# [11] = compound: CS(=O)(=O)c1ccc(-c2cnc(N)c(C(=O)Nc3ccccc3)n2)cc1
# Outline: as §1
# [12] = compound: C[C@@H](Oc1cc(-c2cnn(C3CCNCC3)c2)cnc1N)c1c(Cl)ccc(F)c1Cl [crizotinib]
# Outline: as §1
# [13] = compound: C[C@@H]1COCCN1C2=NC(=NC(=C2)C3(CC3)S(=O)(=O)C)C4=C5C=CNC5=CC=C4
# Outline: as §1
# [14] = compound: C[C@H](C1=CC=C(C=C1)C(=O)NC2=C3C=CNC3=NC=C2)N
# Outline: as §1
# [15] = compound: C[C@H](Nc1ncnc2nc[nH]c12)c1cc2cccc(Cl)c2c(=O)n1-c1ccccc1 [duvelisib]
# Outline: as §1
# [16] = compound: Cc1cc(Nc2cc(CN3CCOCC3)c3nc(C)c(Cc4ccc(Cl)cc4F)n3n2)n[nH]1 [gandotinib]
# Outline: as §1
# [17] = compound: Cc1cc(Nc2cc(N3CCN(C)CC3)nc(Sc3ccc(NC(=O)C4CC4)cc3)n2)n[nH]1 [tozasertib]
# Outline: as §1
# [18] = compound: Cc1cc(SCc2sc(-c3ccc(C(F)(F)F)cc3)nc2C)ccc1OCC(=O)O
# Outline: as §1
# [19] = compound: Cc1ccc(-n2nc(C(C)(C)C)cc2NC(=O)Nc2ccc(OCCN3CCOCC3)c3ccccc23)cc1 [doramapimod]
# Outline: as §1
# [20] = compound: Cc1ccc(C(=O)N(CCCN)[C@@H](c2nc3cc(Cl)ccc3c(=O)n2Cc2ccccc2)C(C)C)cc1 [ispinesib]
# Outline: as §1
# Sequence of UniProt Q13356 (Q13356 whole entry, looked up): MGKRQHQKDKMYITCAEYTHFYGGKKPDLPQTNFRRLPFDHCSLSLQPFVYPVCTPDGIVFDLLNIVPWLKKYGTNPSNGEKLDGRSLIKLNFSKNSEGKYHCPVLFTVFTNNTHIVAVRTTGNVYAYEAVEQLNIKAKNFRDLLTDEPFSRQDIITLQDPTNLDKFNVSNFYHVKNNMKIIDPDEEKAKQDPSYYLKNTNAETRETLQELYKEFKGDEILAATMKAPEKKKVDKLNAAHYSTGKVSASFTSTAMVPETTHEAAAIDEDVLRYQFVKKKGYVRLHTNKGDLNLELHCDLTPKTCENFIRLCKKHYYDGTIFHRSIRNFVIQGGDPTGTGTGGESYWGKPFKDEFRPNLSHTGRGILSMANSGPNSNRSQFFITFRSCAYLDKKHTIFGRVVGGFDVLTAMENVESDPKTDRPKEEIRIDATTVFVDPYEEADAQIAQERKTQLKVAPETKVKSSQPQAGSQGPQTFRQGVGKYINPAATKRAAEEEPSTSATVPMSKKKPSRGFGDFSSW
# Sequence of UniProt Q9Y3E5 (Q9Y3E5 whole entry, looked up): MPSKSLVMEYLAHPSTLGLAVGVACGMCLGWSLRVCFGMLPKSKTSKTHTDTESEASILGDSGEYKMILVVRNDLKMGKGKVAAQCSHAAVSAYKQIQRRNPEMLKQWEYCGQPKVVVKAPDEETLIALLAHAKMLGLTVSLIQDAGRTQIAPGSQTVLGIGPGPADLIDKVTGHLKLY
# Sequence of UniProt Q8NHP8 (Q8NHP8 whole entry, looked up): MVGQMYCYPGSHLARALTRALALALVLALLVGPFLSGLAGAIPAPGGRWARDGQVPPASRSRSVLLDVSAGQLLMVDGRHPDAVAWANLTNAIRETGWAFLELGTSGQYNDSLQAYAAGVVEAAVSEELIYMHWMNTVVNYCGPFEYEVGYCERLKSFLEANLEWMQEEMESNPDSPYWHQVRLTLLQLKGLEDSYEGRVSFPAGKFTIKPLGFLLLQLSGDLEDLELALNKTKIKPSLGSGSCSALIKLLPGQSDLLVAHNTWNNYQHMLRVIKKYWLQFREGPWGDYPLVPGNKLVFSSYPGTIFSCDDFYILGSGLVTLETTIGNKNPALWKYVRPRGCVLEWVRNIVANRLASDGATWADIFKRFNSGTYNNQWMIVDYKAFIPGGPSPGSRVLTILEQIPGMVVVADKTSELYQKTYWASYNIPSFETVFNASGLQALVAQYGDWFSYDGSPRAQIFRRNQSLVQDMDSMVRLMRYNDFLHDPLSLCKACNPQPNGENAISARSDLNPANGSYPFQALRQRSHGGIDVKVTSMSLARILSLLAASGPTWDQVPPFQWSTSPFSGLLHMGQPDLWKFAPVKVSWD
# Sequence of UniProt P05423 (P05423 whole entry, looked up): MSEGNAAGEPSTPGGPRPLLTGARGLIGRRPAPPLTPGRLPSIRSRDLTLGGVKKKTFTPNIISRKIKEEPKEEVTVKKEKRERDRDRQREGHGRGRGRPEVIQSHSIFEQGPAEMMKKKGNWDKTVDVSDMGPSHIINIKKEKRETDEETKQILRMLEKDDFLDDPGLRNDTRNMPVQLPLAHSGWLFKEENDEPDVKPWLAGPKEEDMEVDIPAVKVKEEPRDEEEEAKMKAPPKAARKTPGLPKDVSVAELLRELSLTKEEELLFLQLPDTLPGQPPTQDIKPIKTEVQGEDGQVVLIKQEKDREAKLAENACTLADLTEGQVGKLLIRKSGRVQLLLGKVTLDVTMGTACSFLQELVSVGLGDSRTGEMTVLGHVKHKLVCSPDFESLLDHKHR
# Sequence of UniProt Q8NBL1 (Q8NBL1 whole entry, looked up): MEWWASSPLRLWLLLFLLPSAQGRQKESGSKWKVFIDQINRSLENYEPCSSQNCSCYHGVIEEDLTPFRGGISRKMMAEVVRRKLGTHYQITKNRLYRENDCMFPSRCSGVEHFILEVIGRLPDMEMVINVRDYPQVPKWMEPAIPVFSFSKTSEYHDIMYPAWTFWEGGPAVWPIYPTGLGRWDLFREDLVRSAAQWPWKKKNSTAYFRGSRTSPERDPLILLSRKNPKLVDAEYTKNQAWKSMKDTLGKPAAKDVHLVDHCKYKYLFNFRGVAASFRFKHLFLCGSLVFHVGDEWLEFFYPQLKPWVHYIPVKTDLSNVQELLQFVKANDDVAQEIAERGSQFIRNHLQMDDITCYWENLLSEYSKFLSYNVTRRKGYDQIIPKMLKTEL
# Sequence of UniProt Q16537 (Q16537 whole entry, looked up): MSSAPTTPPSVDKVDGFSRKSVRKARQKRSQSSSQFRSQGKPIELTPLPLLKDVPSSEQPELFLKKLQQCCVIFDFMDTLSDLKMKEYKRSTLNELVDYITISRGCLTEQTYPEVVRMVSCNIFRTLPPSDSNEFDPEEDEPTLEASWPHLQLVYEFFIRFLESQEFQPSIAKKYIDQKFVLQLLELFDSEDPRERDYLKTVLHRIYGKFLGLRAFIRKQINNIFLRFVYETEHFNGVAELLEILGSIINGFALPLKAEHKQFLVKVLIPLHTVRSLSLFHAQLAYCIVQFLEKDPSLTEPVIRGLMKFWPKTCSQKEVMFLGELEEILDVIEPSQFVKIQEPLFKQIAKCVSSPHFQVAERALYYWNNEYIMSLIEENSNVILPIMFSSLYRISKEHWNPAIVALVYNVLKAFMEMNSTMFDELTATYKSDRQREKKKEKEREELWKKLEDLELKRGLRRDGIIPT
# Sequence of UniProt Q29RF7 (Q29RF7 whole entry, looked up): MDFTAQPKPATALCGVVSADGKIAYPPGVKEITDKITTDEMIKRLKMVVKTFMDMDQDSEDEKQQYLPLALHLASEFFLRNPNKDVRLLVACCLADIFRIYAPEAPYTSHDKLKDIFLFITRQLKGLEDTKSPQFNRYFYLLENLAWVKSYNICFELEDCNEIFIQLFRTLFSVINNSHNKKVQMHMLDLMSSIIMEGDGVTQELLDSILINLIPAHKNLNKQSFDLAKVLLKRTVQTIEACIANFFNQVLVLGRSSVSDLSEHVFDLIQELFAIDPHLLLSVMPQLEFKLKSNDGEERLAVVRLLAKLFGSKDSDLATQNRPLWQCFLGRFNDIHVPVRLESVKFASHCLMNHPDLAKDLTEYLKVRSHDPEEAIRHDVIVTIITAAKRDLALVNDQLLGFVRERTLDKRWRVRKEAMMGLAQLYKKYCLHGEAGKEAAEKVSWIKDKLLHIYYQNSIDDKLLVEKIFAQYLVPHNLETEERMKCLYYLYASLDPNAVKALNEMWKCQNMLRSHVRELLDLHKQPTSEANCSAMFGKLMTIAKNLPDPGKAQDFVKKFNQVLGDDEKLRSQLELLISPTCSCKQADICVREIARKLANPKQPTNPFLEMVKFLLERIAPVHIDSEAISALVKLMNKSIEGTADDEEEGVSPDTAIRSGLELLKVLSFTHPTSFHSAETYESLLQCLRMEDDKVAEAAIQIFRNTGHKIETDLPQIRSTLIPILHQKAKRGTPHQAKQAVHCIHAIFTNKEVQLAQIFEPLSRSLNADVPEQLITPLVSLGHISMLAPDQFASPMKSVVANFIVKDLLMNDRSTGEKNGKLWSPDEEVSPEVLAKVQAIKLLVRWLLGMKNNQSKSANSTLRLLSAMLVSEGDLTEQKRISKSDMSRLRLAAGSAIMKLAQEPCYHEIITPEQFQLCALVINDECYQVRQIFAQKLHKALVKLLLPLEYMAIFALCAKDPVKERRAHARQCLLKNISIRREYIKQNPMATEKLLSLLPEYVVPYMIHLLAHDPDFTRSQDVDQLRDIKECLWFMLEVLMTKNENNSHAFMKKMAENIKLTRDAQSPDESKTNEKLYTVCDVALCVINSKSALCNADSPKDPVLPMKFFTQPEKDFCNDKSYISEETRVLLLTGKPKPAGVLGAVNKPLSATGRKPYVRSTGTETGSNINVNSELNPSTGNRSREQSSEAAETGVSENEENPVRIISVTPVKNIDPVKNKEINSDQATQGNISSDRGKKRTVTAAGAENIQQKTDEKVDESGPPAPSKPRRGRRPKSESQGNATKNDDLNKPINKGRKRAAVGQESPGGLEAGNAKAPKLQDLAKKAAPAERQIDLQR
# Sequence of UniProt P14618 (P14618 whole entry, looked up): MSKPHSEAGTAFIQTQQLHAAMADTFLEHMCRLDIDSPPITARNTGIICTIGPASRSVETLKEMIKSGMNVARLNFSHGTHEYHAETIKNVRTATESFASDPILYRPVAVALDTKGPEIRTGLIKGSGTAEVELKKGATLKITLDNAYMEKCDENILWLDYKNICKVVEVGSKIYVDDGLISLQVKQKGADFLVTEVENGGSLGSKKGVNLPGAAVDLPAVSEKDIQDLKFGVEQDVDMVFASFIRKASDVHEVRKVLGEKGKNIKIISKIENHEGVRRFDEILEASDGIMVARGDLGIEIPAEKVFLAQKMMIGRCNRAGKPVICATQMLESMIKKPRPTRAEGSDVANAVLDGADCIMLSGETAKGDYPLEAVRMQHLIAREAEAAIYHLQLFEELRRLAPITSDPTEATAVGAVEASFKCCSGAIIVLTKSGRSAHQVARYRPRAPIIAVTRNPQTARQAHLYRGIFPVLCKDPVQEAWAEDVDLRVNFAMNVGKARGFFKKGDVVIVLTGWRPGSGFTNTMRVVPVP
# Sequence of UniProt O15162 (O15162 whole entry, looked up): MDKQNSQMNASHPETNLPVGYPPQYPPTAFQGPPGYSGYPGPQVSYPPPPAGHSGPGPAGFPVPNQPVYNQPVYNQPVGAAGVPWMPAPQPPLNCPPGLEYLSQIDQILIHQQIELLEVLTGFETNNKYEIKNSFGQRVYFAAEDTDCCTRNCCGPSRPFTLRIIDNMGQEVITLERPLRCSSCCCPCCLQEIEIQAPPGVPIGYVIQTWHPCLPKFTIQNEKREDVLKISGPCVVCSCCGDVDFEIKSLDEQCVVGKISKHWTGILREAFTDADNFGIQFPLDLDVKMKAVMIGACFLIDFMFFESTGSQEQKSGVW
Target,log2 fold change [1],log2 fold change [2],log2 fold change [3],log2 fold change [4],log2 fold change [5],log2 fold change [6],log2 fold change [7],log2 fold change [8],log2 fold change [9],log2 fold change [10],log2 fold change [11],log2 fold change [12],log2 fold change [13],log2 fold change [14],log2 fold change [15],log2 fold change [16],log2 fold change [17],log2 fold change [18],log2 fold change [19],log2 fold change [20]
PPIL2 (UniProt Q13356),0.035,0.012,0.05,-0.032,0.01,0.131,0.076,-0.023,-0.02,0.028,0.029,0.027,0.061,-0.012,0.121,-0.081,0.039,0.131,-0.079,0.037
PRPF38A (UniProt Q8NAV1),-0.113,0.046,-0.014,0.035,-0.033,0.041,0.009,0.002,-0.035,0.085,-0.029,0.018,0.017,0.009,0.037,-0.042,-0.071,0.017,0.006,-0.024
POLR3D (UniProt P05423),-0.014,0.041,0.065,0.574 (active),-0.091,-0.017,0.036,-0.136,-0.001,0.013,0.088,-0.035,-0.064,0.112,0.011,-0.056,-0.063,-0.085,0.022,-0.05
PPP2R5E (UniProt Q16537),-0.044,-0.056,-0.009,-0.191,-0.024,0.205,0.002,0.033,-0.024,-0.118,-0.024,-0.15,0.037,0.105,0.078,0.167,-0.072,0.015,-0.01,-0.024
PDS5A (UniProt Q29RF7),0.076,-0.316,-0.137,-0.012,0.067,0.043,-0.125,-0.19,-0.072,-0.014,0.03,-0.383,0.063,0.043,0.053,-0.099,0.117,0.182,-0.057,-0.127
POGLUT1 (UniProt Q8NBL1),-0.086,0.076,-0.004,0.114,-0.051,0.035,-0.046,-0.132,0.036,-0.099,0.064,0.059,0,0.241,-0.021,-0.011,0.004,0.037,0.029,0.087
PTRH2 (UniProt Q9Y3E5),0.403 (active),-0.033,0.01,-0.076,-0.009,0.07,0.015,0.001,0.012,-0.005,0.02,0.081,0.061,-0.098,0.051,-0.02,0.001,-0.001,-0.074,0.181
PLSCR1 (UniProt O15162),-0.017,0.01,-0.012,0.033,-0.006,-0.046,0.016,0.145,0.051,0.037,0.079,0.017,0.101,-0.024,0.037,-0.096,-0.075,-0.017,0.042,-0.619 (active)
POLR2K (UniProt P53803),-0.052,0.071,-0.05,-0.101,-0.005,0.134,-0.012,-0.213,0.003,0.117,0.029,0.18,0.074,0.098,0.154,-0.011,-0.065,0.001,-0.059,0.029
PKM (UniProt P14618),0,-0.048,-0.004,-0.04,-0.073,0.012,-0.002,0.054,-0.033,0.026,0.003,0.021,0.013,-0.044,0.007,-0.013,-0.026,-0.029,-0.019,0.02
PLBD2 (UniProt Q8NHP8),-0.069,-0.015,-0.029,-0.012,-0.048,-0.007,0.018,0.041,-0.008,0.027,0.014,-0.07,0.044,-0.008,0.045,0.003,0.015,-0.028,0.022,-0.088
PEX13 (UniProt Q92968),0.028,-0.072,-0.129,-0.019,-0.037,-0.318 (active),-0.045,0.115,-0.013,0.009,-0.005,-0.146,0.034,-0.047,0.078,-0.143,-0.163,-0.016,0.056,-0.026

# Reference: the supplement of paper PMC10849652
